Results on 89 compounds are retold here after PubChem BioAssay AID588692 (Broad Institute, 2011).

SMILES strings stand for the structures. Out of some 360,000 compounds screened, about 830 (0.23%) were called active.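 Rule for the calls: active = mean luciferase reporter signal, scaled so untreated is 0 and the glycosylation-blocking control 100, at or above a set limit in every replicate; inconclusive = mean reaches the limit but not every replicate does; inactive = mean below the limit.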 For the sample, actives were picked, then their nearest neighbours and some compounds at random.

The assay is described as follows: D54 reporter luminescence gain compounds – D54 ERlucT cells, set 2, N-linked glycosylation inhibitor project, primary screen (AID 588692).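 Note: luciferase carries N-glycosylation sites so blocking glycosylation raises the light; 0% = median of neutral control wells and 100% = median of 100 nM tunicamycin wells.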 The note with it: D54 ERlucT glycosylation luciferase reporter, 24 h; at 12.5 µM; hits give high values; percent of 100 nM tunicamycin response. (In general: In a reporter assay the amount or activity of a reporter protein is the signal.)
With `O=C(Nc1ccc(N2CCCC2=O)cc1)c1cncc(Br)c1`, the reporter increase is -9.16% (inactive). In the case of `CS(=O)(=O)N(CC(O)Cn1c2ccccc2c2ccccc21)c1cccc2ccccc12` (centres undefined), the reporter increase was -2.21% (inactive). The value for `O=C(/C=C/c1ccc(Cl)cc1)N1CCN(c2ccccc2[N+](=O)[O-])CC1` was 0.213% (inactive).

Regarding `Cc1ccc(S(=O)(=O)N2CCOCC2)cc1NC(=O)c1ccncc1`, the reporter increase was 0.492% (inactive). Regarding `CC(C)NC(=O)Nc1cccc2c1O[C@H](CN(C)S(=O)(=O)c1cccs1)[C@@H](C)CN([C@H](C)CO)C2=O`, the reporter increase was 0.641% (inactive). The value for `C/C(=N\OCC(=O)Nc1ccc(Br)cc1)c1cccs1` was 2.32% (inactive); that for `COc1cccc(CNC(=O)Cn2c(=O)oc3cc(S(=O)(=O)N4CCCCC4)ccc32)c1` was -0.785% (inactive). The value for `Cc1cccc(C)c1NC(=O)Nc1ccccc1-n1ccnc1` was 0.968% (inactive); that for `CN(C)c1ccc(S(=O)(=O)NCC(=O)NCC2CCCCC2)cc1[N+](=O)[O-]` was -0.935% (inactive). The value for `COCOc1cccc(CN2CCC(C)(Oc3ccc(SC)cc3)C2)c1` (centres undefined) was -0.871% (inactive); that for `Cn1c(=O)n(C)c2cc(C(=O)Nc3ccc4c(c3)OCO4)ccc21` was 70.1% (active). Consider `Cc1ccc2nc(SCc3nnc(-c4ccccc4[N+](=O)[O-])o3)c(C#N)cc2c1`, for which the reporter increase was 35.7% (active).

In the case of `Cc1sc2c(c1C)c(=O)n(-c1ccccc1)c1nncn21`, the reporter increase is 3.73% (inactive). The value for `COc1ccc2c(c1)[C@H]1[C@H](CO2)[C@H](c2ccccc2)[C@]2(C)C(=O)Nc3cc(F)c(F)cc3C(=O)N12` was 42% (active); that for `O=C(Cc1ccc([N+](=O)[O-])cc1)NCCc1ccc2c(c1)OCO2` was -0.789% (inactive); that for `Cc1ccc(S(=O)(=O)NN=C2CC(C)(C)CC(=O)C2(C)C)cc1` was -0.913% (inactive). With `Cc1cccc(C(=O)NCc2nnc(SC(C)C(=O)Nc3nnc(C)s3)n2C)c1` (centres undefined), the reporter increase was -0.286% (inactive). In the case of `O=C(N/N=C/c1cccc(Br)c1)c1ccc(N2CCCC2=O)cc1`, the reporter increase was 29.6% (active). With `NC(=O)CC(NC(=O)Cc1ccc(Br)cc1)c1ccc(NC2CC3CCC2C3)c([N+](=O)[O-])c1` (centres undefined), the reporter increase was 43% (active). On to `Cc1ccccc1NC(=O)c1ccc(COc2ccc3c(C)cc(=O)oc3c2)cc1`, for which the reporter increase is -2.09% (inactive). Consider `COc1cc(N/C=C2\CC(=O)NC(C)=C2C#N)cc(OC)c1OC`, for which the reporter increase was 0.911% (inactive). Turning to `O=C(NCc1ccc2c(c1)OCO2)c1cc([N+](=O)[O-])ccc1N1CCOCC1`, the reporter increase was 25.7% (active).

Turning to `CNC(=O)c1cccc2nc3ccccc3nc12`, the reporter increase was 39.1% (active). The same measure for `COc1ccc(C(C)C)cc1-c1ccc2nncn2c1`: -0.123% (inactive); for `CC1(C)CC(=O)C=C(NCc2ccncc2)C1`: 1.27% (inactive). The same measure for `N#Cc1ccc(C2=CC(=O)C[C@H](c3ccc(Cl)cc3)C2)cc1`: 1.89% (inactive). Take `COc1ccc(C)cc1NC(=O)CSc1cccc[n+]1[O-]`: the reporter increase was 1.45% (inactive).

`O=C1c2cccc3c([N+](=O)[O-])ccc(c23)C(=O)N1CC1CCCO1` (centres undefined): the reporter increase is 29.4% (active). The value for `CN(C)C(=O)N=NC(=O)N(C)C` was 0.968% (inactive); that for `Cc1cccn2cc(-c3cccc(S(=O)(=O)N4CCCCC4)c3)nc12` was -0.565% (inactive); that for `O=c1c2cc(-c3ccccc3)sc2nc2n1N=C(c1cccs1)CS2` was -9.8% (inactive). Take `COCCn1cnc2c1c(=O)n(CC(=O)NN)c(=O)n2Cc1ccccc1`: the reporter increase was -0.206% (inactive).

`CC(=O)c1ccc(S(=O)(=O)NCCC(=O)N2CCN(c3ccccn3)CC2)cc1`: the reporter increase is -0.855% (inactive).

Regarding `CC1CCCCN1C(=O)Cn1c(=O)oc2cc(S(=O)(=O)N3CCCCC3)ccc21` (centres undefined), the reporter increase is -0.145% (inactive).

As to `Cc1cc(C(=O)NC2CC(C)(C)Cc3c2cnn3-c2ccccc2)n[nH]1` (centres undefined), the reporter increase was -9.34% (inactive).

As to `COc1cc(OC)cc(C(=O)NCCCn2ccnc2)c1`, the reporter increase was -1.14% (inactive). For `C[C@@H]1C[C@@H]2O[C@H]2/C=C\C=C\C(=O)Cc2c(Cl)c(O)cc(O)c2C(=O)O1`, the reporter increase was -14.3% (inactive). On to `CC1CCN(c2ccc(-c3ccc(NC(=O)c4ccco4)cc3)nn2)CC1`, for which the reporter increase was -3.17% (inactive). The same measure for `CN(C)S(=O)(=O)c1ccc(N2CCCC2)c(C(=O)Nc2ccc(Br)cc2F)c1`: -1.25% (inactive); for `Cc1cccc(C(=O)Nc2ccc(C(=O)/C=C/c3cccs3)cc2)c1`: -1.77% (inactive); for `COc1ccc(Cl)cc1NS(=O)(=O)c1cccc(C(=O)NC2CCC(O)CC2)c1` (centres undefined): -1% (inactive). The same measure for `COCCN(CCOC)S(=O)(=O)c1ccc(C(=O)Nc2nc3c(s2)CCc2ccccc2-3)cc1`: -0.048% (inactive); for `COCCn1c(SCC(=O)N2CCCCCC2)nc2c(c1=O)SCC2`: 2.05% (inactive). Consider `COCCCNC(=O)c1ccc(-c2c(C)noc2C)c2ccoc12`, for which the reporter increase is 19.8% (inactive). The value for `O=C(NCCN1CCOCC1)c1ccccc1N1C(=O)[C@@H]2Cc3c([nH]c4ccccc34)C(c3cccc(Cl)c3)N2C1=O` (some centres undefined) was 4.03% (inactive); that for `COc1ccccc1CNC(=O)c1cc(-c2cc(F)ccc2OC)n[nH]1` was 0.448% (inactive).

Turning to `CC1CCCC(NC(=O)c2cc(-c3ccncc3)nc3ccccc23)C1C` (centres undefined), the reporter increase was 0.382% (inactive). The same measure for `O=C1[C@H]2[C@@H](c3ccc(Cl)cc3)N3C(=O)N(c4cccc(F)c4)C(=O)[C@@]3(Cc3ccccc3)[C@H]2C(=O)N1C1CCCCC1`: -1.72% (inactive).

For the compound `COc1ccc2[nH]c3c(c2c1)CCN1C(=O)C(CC(=O)NCCc2ccccn2)C[C@H](C(=O)N2CCOCC2)[C@@]31C` (some centres undefined), the reporter increase is 2.29% (inactive). The value for `CCCCN(C)C(=O)c1ccc2c(c1)N(CC)C(=O)c1ccccc1S2(=O)=O` was 2.3% (inactive); that for `CN(C)C(=O)c1coc2nc3ccccc3nc12` was 0.129% (inactive). On to `CC(=O)c1ccc(S(=O)(=O)NC2CC(=O)N(c3ccc4c(c3)OCCO4)C2)cc1` (centres undefined), for which the reporter increase is 0.667% (inactive).

In the case of `CCN1C(=O)CS/C1=N\c1nccs1`, the reporter increase was 0.352% (inactive). As for `O=C(Cn1cnc2ccccc21)Nc1ccccc1-c1ccccc1`, the reporter increase was 0.271% (inactive). In the case of `CNC(=O)C(NC(=O)c1ccccc1)=C(C)C`, the reporter increase was -0.912% (inactive).

With `CN(C)S(=O)(=O)c1ccc(N2CCCC2)c(C(=O)NCc2ccccc2)c1`, the reporter increase is -1.02% (inactive). Take `Cc1cccc(NC(=O)C(C)N2C(=O)C3C4CC(C(Br)C4Br)C3C2=O)c1` (centres undefined): the reporter increase is 2.15% (inactive). Consider `CCN(C(=O)COC(=O)c1cc(S(=O)(=O)N2CCc3ccccc32)ccc1OC)C1CCS(=O)(=O)C1` (centres undefined), for which the reporter increase was -1.41% (inactive). As to `CCN(CC)C(=O)CSc1nnc(-c2cnccn2)n1-c1ccc(C)cc1`, the reporter increase is 1.32% (inactive). For the compound `Cc1ccc(C(=O)NCC(c2cccs2)N(C)C)cc1S(=O)(=O)N1CCOCC1` (centres undefined), the reporter increase is 0.45% (inactive).

`CC(Sc1nncs1)C(=O)NCc1ccc2c(c1)OCO2` (centres undefined): the reporter increase is -1.14% (inactive). The value for `CCOc1ccc2c(=O)c(-c3ccc4c(c3)OCCCO4)c(C)oc2c1` was -1.81% (inactive); that for `CC(C)CCNC(=O)Cn1c(=O)oc2cc(S(=O)(=O)N3CC(C)CC(C)C3)ccc21` (centres undefined) was 114% (active). The value for `O=C(N/N=C/C=C/c1ccccc1)C1CC1(c1ccccc1)c1ccccc1` (centres undefined) was -0.496% (inactive); that for `CCCn1nc(C(=O)Nc2ccc3nc(C)sc3c2)c2ccccc2c1=O` was -5.69% (inactive).

Take `Cc1cccc(S(=O)(=O)N2CN(CC3CCCO3)c3nc4ccccc4nc32)c1` (centres undefined): the reporter increase is 0.557% (inactive). For `Cc1cc(C)c2c(=O)n3c(nc2c1)C(CC(C)C)NC(=O)c1cc2ccccc2cc1-3` (centres undefined), the reporter increase is -7.33% (inactive). As to `Cc1[nH]nc(-c2ccc(OCc3cnn(-c4ccccc4)c3)cc2O)c1Oc1ccc(Cl)cc1`, the reporter increase is -4.08% (inactive). The value for `Cc1cc(C)c2nc3nc(C)cc(C)c3c(N)c2c1` was 79% (active); that for `Cn1cnnc1SCc1nnc(-c2ccccc2Br)o1` was 2.03% (inactive). The value for `CC/C(=N\NC(=O)c1c(C)nc2ccccn12)c1ccc(Cl)cc1` was -0.008% (inactive); that for `Cc1ccc(OCC(=O)Nc2ccc(N3CCN(C(=O)c4ccco4)CC3)cc2)c(C)c1` was -5.46% (inactive); that for `CC(C)(C)N1C(=O)[C@H]2[C@@H](c3ccc(Br)cc3)N3C(=O)N(c4cccc(Cl)c4)C(=O)[C@@]3(C)[C@H]2C1=O` was -3.13% (inactive). With `CC(=O)Nc1ccc2nc(NC(=O)CS(=O)(=O)c3ccc(F)cc3)sc2c1`, the reporter increase was 1.57% (inactive). The value for `CN(CCO)C(=O)c1nc[nH]c1C(=O)N(C)Cc1ccccc1` was 1.82% (inactive); that for `O=C(NCN1CCN(CCO)CC1)c1cnccn1` was 1.41% (inactive); that for `C=CCC[C@@H](Cc1ccc(F)cc1)C(=O)OC[C@H](Cc1c[nH]c2ccccc12)NC(=O)[C@@H](CC=C)CC(=O)N(CCO)Cc1ccccc1` was -0.357% (inactive). The value for `CN(C)c1ccc(/C=C/C(=O)c2ccc(C(C)(C)C)cc2)cc1[N+](=O)[O-]` was 32.9% (active). The value for `O=C(O)CSCC(=O)Nc1ccc(C(F)(F)F)cc1` was 1.33% (inactive). With `CCn1nc(C(=O)NNC(=O)C2CSC3(C)CCC(=O)N23)c2ccccc2c1=O` (centres undefined), the reporter increase is -0.092% (inactive).

As to `CN(CC1CCCO1)S(=O)(=O)c1ccc(C(=O)Nc2ccc([N+](=O)[O-])cc2)cc1` (centres undefined), the reporter increase was -5.35% (inactive). The same measure for `c1ccc2cc3c(NCCN4CCOCC4)ccnc3cc2c1`: 102% (active).

Take `CN1CCN(Cc2nc3c(c(=O)n(C)c(=O)n3C)n2Cc2cccc3ccccc23)CC1`: the reporter increase is -0.438% (inactive).

For `O=C(N/N=C\c1cccc(Br)c1)c1ccccc1-n1cccc1`, the reporter increase was 0.034% (inactive). For the compound `CSc1cc(C)n(-c2ccccc2C)c(=S)c1C(C)=O`, the reporter increase was -0.347% (inactive). The same measure for `O=C(c1ccccc1)C(Cn1cncn1)C(Sc1ccccc1)c1ccccc1` (centres undefined): -3.83% (inactive); for `CN(NC(=O)C1CC(=O)N(c2ccccc2)C1)C1=NS(=O)(=O)c2ccccc21` (centres undefined): 1.73% (inactive).

For the compound `C=CCN(CC=C)S(=O)(=O)c1ccc(C(=O)Nc2nc3c(s2)CCc2ccccc2-3)cc1`, the reporter increase is 55.6% (active). The value for `CC1(C)O[C@@H]2[C@H](O1)[C@@H](COS(=O)(=O)O)O[C@H]2n1ccc(=O)[nH]c1=O` was 2.9% (inactive).
